# SF1 inhibitor: inhibitors of human nuclear receptor SF-1; Q13285; CHO-K1 Gal4-SF-1 LBD luciferase reporter; inhibition, % at 10 µM; 65,000 compounds, 0.55% hits; AID 525;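 active = inhibition above the mean inhibition of all tested compounds plus 3 SD, cut at about 48% in these data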;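 also: 0% = SF-1 transfected cells with DMSO and 100% = mock-transfected cells lacking SF-1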
# Target sequence (Q13285 whole entry, looked up, the tested form may be a part): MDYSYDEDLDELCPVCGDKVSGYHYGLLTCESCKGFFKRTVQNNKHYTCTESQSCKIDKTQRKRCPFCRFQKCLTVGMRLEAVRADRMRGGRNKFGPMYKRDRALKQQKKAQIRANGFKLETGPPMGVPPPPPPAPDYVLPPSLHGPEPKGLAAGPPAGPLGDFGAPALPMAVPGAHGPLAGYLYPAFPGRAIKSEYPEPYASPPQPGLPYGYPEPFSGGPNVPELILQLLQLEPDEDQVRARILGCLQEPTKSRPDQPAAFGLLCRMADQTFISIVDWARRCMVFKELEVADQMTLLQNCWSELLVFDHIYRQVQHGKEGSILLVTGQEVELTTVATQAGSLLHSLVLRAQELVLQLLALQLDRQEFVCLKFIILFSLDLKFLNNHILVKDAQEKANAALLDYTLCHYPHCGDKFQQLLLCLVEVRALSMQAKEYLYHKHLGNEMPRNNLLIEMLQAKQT
# Numbers without * were called inactive. This excerpt belongs to a sample that is enriched for hits.
SMILES,SF1 inhibitor
CCC(NC(=O)Nc1nnc(C(F)(F)F)s1)(C(F)(F)F)C(F)(F)F,94*
CCOC(=O)CSc1nc(-c2ccc3c(c2)OCO3)ccc1C#N,-64
CCc1ccc(CNc2ccc3c(c2)ncn3C)cc1,-70
Cn1c(SCC(=O)Nc2ccc3c(c2)OCCO3)nnc1-c1ccco1,-16
CCOC(=O)c1c(C)c(C(=O)Nc2ccc(N(C)C)cc2)c(C)n1CC,-72
COc1ccc(-n2ncc3c(N(C)C4CCCCC4)ncnc32)cc1,74*
CS(=O)(=O)c1nc(-c2ccccc2)cc(C(F)(F)F)n1,52*
CC1CCN(c2nc3ccc(C(=O)O)cc3s2)CC1,94*
Cc1ccc(-c2noc(CCCC(=O)N3CCOCC3)n2)cc1,2
COc1ccc2c(c1OC)C(=O)N(c1cccc(C(F)(F)F)c1)C2,-59
Cn1c(N)c(C(=O)NCc2ccccc2)sc1=S,2
Nc1cc(OC(=O)c2cccs2)nn1S(=O)(=O)c1ccc(F)cc1,-12
Cc1cc(C)n(-c2ccc(C(=O)Nc3sccc3C(N)=O)cc2)n1,-62
Cc1nc(NC(=O)C2CC3CCCC(C2)C3=O)sc1C (stereo not drawn),-54
Cc1ccc(C(=O)/C=C/Nc2ccccc2C(N)=O)o1,-63
COC(=O)c1c(C)[nH]c(C(C)=O)c1C,-16
CN(C)C(=O)NC1CCCCCCCCCCC1,10
COc1ccc(OC)c(NC(=O)CSc2nnc(CNc3ccc(F)cc3)o2)c1,-10
CCOC(=O)C1CCN(c2ncnc3c2cnn3-c2ccc(Cl)cc2)CC1,56*
CC1Cc2ccccc2N1C(=O)CCNS(=O)(=O)c1cccc2nsnc12 (stereo not drawn),7
CC(=O)c1cc(OC(=O)N2CCOCC2)ccc1OC(=O)N1CCOCC1,-16
Cc1ccc2[nH]c3c(N4CCN(Cc5ccc6c(c5)OCO6)CC4)ncnc3c2c1,73*
CCc1ccc(C(=O)NCC2COc3ccccc3O2)o1 (stereo not drawn),-25
CCOC(=O)C1CCCN(c2nc(C)nc3c2oc2ccccc23)C1 (stereo not drawn),17
Cc1nc2sc3c(c2c(=O)o1)CC(C)(C)OC3,0
SMILES,SF1 inhibitor
Cn1c(=O)c2c(nc(CN3CCN(C(=O)c4ccco4)CC3)n2Cc2ccc(F)cc2)n(C)c1=O,-12
COc1ccccc1NC(=O)CN1CCC(n2c(C)nc3cc(F)ccc32)CC1,-14
O=S(=O)(NCCc1ccccc1)c1cccc(S(=O)(=O)N2CCOCC2)c1,-6
O=C(C1CC(c2ccc(F)cc2)=NO1)N1CCCCC1 (stereo not drawn),-55
COc1ccc(-c2noc(CCC(=O)NCCN3CCN(c4ccccc4F)CC3)n2)cc1,5
Cc1ccccc1S(=O)(=O)Cc1ccc(C(=O)N2CCN(c3cccc(C)c3C)CC2)o1,82*
CN(C)CC(C(=O)c1ccccc1)c1ccccc1 (stereo not drawn),68*
C=CCSc1nncn1/N=C/c1ccc(OC)cc1,-83
CCCCCSc1nc2c(c(=O)[nH]c(=O)n2C)n1C(C)C,4
COc1ccc(NC(=O)NCCCN2CCN(c3cc(C)ccc3C)CC2)cc1,49*
CCCNC(=O)C(NS(=O)(=O)c1cccc2nsnc12)c1ccccc1 (stereo not drawn),8
Cc1cc(C(=O)OCC(=O)N2CCc3ccccc32)c(C)o1,-54
COc1ccc(-n2ccnc2SCC(=O)NCc2ccc3c(c2)OCO3)cc1,-6
COC(=O)C1C(=O)C2=C(CC1C)NC(C)=C(C(=O)OC1CCCC1)C2c1ccc(N(C)C)cc1 (stereo not drawn),0
Cc1ccc(-c2cc(C(=O)N3CCN(c4ncccn4)CC3)c3ccccc3n2)cc1,-54
O=C(Nc1nccs1)NC(C(F)(F)F)C(F)(F)F,-1
CC12CN3CC(C)(CN(C1)C3c1ccc(Br)cc1)C2=O (stereo not drawn),7
O=C(NCCc1ccccc1)C1CCN(S(=O)(=O)c2ccc(-n3cnnn3)cc2)CC1,4
COc1ccc(CC(=O)Nc2cccc(-c3nnc(-c4cccc(C)c4)o3)c2)cc1OC,93*
CN(C)c1cccc(C(=O)NC2CCCCCC2)c1,-75
Cc1cnc(NC(=O)COc2ccccc2)s1,-82
c1ccc(-c2n[nH]c(-c3ccccn3)n2)nc1,-78
O=C(Nc1ccc(-c2cn3ccsc3n2)cc1)C1CC1,-61
CCCCCOc1ccc(CN2CCOCC2)cc1Cl,-61
Cc1cc(-n2c(C)cc(C(=O)CSc3ncnc4ccccc34)c2C)no1,71*
SMILES,SF1 inhibitor
Cn1ccc(C(=O)OCC(=O)c2ccccc2)n1,-5
O=C1NC(NS(=O)(=O)c2ccccc2)(C(F)(F)F)C(=O)N1Cc1cccnc1 (stereo not drawn),10
O=S(=O)(Cc1nc2ccccc2s1)c1ccccc1,-110
COc1cccc(N2CCN(c3ncnc4c3[nH]c3ccccc34)CC2C)c1 (stereo not drawn),85*
Cc1ccc(-c2cn3nc(C)c(C)nc3n2)cc1,79*
CCOC(=O)CSc1nnc(CNC(=O)c2ccc(OC)cc2OC)n1-c1ccc(OC)cc1,14
CCCCc1ccc(-c2ccc(C)cc2O)nc1,-15
Cc1cc(C)n(-c2nc3ccccc3nc2N2CCN(C(=O)c3ccc(F)cc3)CC2)n1,-15
Cc1ccc(Cl)cc1N1CCN(C(=O)Cn2ccc3ccccc3c2=O)CC1,11
CCN(CC)c1ccc(-c2nn3c(-c4ccccc4OC)nnc3s2)cc1,67*
Cc1nnc(NC(=O)C2CCCN(S(=O)(=O)c3ccccc3C(F)(F)F)C2)s1 (stereo not drawn),8
O=c1[nH]c(C2CCCN(S(=O)(=O)c3ccc(F)cc3)C2)nc2c1nnn2Cc1ccccc1 (stereo not drawn),-16
CCOc1ccc(-c2noc(CCC(=O)O)n2)cc1,53*

# Screening results as filed in PubChem.
